PubChem BioAssay
Active and inactive are the calls of the source.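 The calls were made as follows, unless noted: active = NADPH fluorescence slope more negative than the mean of all samples by about 3 SD, 99.7% confidence; inactive = the rest.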

What was measured:
[1] = inhibitors of TNFa-induced NFkB p65 translocation, primary screen, imaging, HUVEC, MLSMR starter and 10KST1 sets (AID 438;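 active = inhibition above 20% together with a positive visual image hit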;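 also: compound added about 3h40 before a 20 min TNFalpha stimulation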;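 as to inhibition: signal is the nuclear over cytoplasmic p65 intensity ratio per well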); conditions: HUVEC TNFa-induced p65 nuclear translocation; cell count: measured here: nuclei count (cytotoxicity indicator), at 2.08 µM; inhibition: at 2 µM, stronger effect = higher value, 0% TNFa-plus-vehicle, 100% no-TNFa wells
[2] = inhibitors of mutant huntingtin aggregation, primary screen, imaging, exon1htt(103Q)mCFP cells, high-content imaging (AID 483;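 active = visual image review flags a hit and inhibition of aggregation exceeds 20%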;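 also: compound exposure lasted 3 days before fixation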;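 as to nuclei count: percent of the per-plate median nuclei count of sample wells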); conditions: exon1htt(103Q)mCFP cell line, aggregate imaging, at 2 µM; inhibition of aggregation: stronger effect = higher value; nuclei count: measured here: cell count, toxicity
[3] = inhibitors of E-selectin induction by TNFa, primary screen, imaging, HUVEC, immunofluorescence, MLSMR starter and 10KST1 sets (AID 487;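 active = visually confirmed hit in the image check and inhibition above 20%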;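 as to inhibition: signal is fraction of cell area covered by stained E-selectin grains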;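 as to nuclei count: 100% = median nuclei count of all wells on the same plate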); conditions: HUVEC TNFalpha-induced E-selectin immunofluorescence imaging, at 2 µM; inhibition: stronger effect = higher value; nuclei count: measured here: cell number, toxicity
[4] = biological target: Voltage-gated potassium channel subunit beta-2 (Rattus norvegicus) (UniProt P62483); test: KvBeta enzyme negative modulators, primary screen, biochemical, NADPH fluorescence (AID 622;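 active = fluorescence slope higher than the sample average by over 3 SD, cut at about -0.22 in these data, passing the limit was not always enough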;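 also: slope of raw intensity against log time taken from 70 to 1610 s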); conditions: recombinant KvBeta, 4-cyanobenzaldehyde reduction, at 10 µM, stronger effect = higher value
[5] = biological target: Voltage-gated potassium channel subunit beta-2 (Rattus norvegicus) (UniProt P62483); test: KvBeta positive modulators, primary screen, biochemical, NADPH fluorescence (AID 623); conditions: Recombinant KvBeta, NADPH fluorescence decrease slope, 10 min; at 10 µM; stronger effect = lower value;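 also: fluorescence intensity change per second fitted from 20 to 320 s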
[6] = biological target: Alpha-2C adrenergic receptor (Homo sapiens) (UniProt P18825); test: modulators of alpha2C/GIRK thallium flux, primary screen, cell-based, HEK293 alpha2C/GIRK1/2 (AID 624;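 active = fluorescence slope after compound addition differing from the mean of all screened samples at 99.7% confidence, in either direction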;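 also: slope of fluorescence ratio to pre-addition baseline per second over 15 to 24 s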); conditions: thallium flux BTC fluorescence, at 10 µM, actives lie on both sides
[7] = inhibitors of Sendai virus-induced IRF3 signaling, primary screen, TLR/RLR signaling modifier project, cell-based, Sendai virus stimulus, luciferase, 10K MLSCN set (AID 602276;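 active = inhibition at or above 50% at 10 µM; inactive = inhibition below 50%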;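 also: firefly luciferase from ISG56 promoter only with Renilla not read in this screen; 0% = Sendai virus plus DMSO and 100% = medium plus DMSO without virus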); conditions: HEK293 RL24 IRF3 luciferase reporter, at 10 µM, stronger effect = higher value
[8] = inhibitors of poly I:C-induced TLR3 signaling, primary screen, cell-based, poly I:C stimulus, luciferase, 10K MLSCN set (AID 602277;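 active = inhibition of the reporter signal at or above 50%; inactive = inhibition below 50%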); conditions: HEK293-TLR3 RL24 IRF3 luciferase reporter, at 10 µM, stronger effect = higher value

Voltage-gated potassium channel subunit beta-2 (Rattus norvegicus), sequence (P62483 whole entry, looked up): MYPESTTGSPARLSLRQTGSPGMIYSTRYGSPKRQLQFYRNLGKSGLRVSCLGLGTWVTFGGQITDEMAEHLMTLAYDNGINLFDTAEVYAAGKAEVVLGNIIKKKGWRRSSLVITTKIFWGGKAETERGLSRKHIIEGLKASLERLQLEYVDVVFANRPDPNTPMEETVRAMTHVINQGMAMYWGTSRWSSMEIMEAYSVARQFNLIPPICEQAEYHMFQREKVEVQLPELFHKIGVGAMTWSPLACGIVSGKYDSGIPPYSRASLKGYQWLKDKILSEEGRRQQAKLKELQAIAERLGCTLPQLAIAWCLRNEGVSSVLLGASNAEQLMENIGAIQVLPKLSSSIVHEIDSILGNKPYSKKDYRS
Alpha-2C adrenergic receptor (Homo sapiens), sequence (P18825 whole entry, looked up): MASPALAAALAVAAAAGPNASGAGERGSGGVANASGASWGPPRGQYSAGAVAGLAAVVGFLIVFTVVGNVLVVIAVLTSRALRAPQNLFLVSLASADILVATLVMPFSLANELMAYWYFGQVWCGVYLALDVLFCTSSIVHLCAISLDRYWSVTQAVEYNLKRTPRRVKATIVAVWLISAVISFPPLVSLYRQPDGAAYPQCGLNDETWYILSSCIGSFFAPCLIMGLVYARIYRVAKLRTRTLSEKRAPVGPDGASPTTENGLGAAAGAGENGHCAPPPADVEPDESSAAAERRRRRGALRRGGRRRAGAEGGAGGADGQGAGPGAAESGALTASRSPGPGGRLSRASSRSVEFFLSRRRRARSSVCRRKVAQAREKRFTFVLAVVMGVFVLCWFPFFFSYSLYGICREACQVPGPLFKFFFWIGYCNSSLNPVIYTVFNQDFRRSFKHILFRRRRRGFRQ

| Compound | cell count [1] | inhibition [1] | inhibition of aggregation [2] | nuclei count [2] [%] | inhibition [3] | nuclei count [3] [%] | fluorescence slope [4] | NADPH fluorescence slope [5] | slope [6] | inhibition [7] | inhibition [8] |
| --- | --- | --- | --- | --- | --- | --- | --- | --- | --- | --- | --- |
| CCOC(=O)C1CCN(C(=O)COc2ccc(Cl)cc2Cl)CC1 | 705 | -5.1% (inactive) | 8% (inactive) | 103 | 4.3% (inactive) | 104 | -0.613 (inactive) | -1.6e-05 (inactive) | 0.00593 (inactive) | 3.61% (inactive) | 14.2% (inactive) |
| CCOC(=O)c1ccc(NC(=O)CCc2c(C)nc3ncnn3c2C)cc1 | 402 | 1.9% (inactive) | -19.7% (inactive) | 107 | -138% (inactive) | 116 | -0.508 (inactive) | 6.6e-06 (inactive) | 0.00565 (inactive) | -2.81% (inactive) | 7.84% (inactive) |
| Cc1cc(C)nc(SCC(=O)Nc2ccc(S(=O)(=O)Nc3nccs3)cc2)n1 | 312 | 9% (inactive) | 5.3% (inactive) | 97.6 | -21.2% (inactive) | 116 | -0.383 (inactive) | -5.8e-05 (inactive) | 0.00544 (inactive) | 10% (inactive) | 32.8% (inactive) |
| O=C(Cn1nc(Cc2ccncc2)c2ccccc2c1=O)N1CCN(C(=O)c2ccco2)CC1 | 780 | -7.3% (inactive) | -29.3% (inactive) | 110 | -15.2% (inactive) | 112 | -0.58 (inactive) | -2.7e-05 (inactive) | 0.0062 (inactive) | -0.346% (inactive) | 21.1% (inactive) |
| CC(C)Cc1nnc(NC(=O)CCC(=O)N2CCOCC2)s1 | 597 | 8.1% (inactive) | -2% (inactive) | 106 | 17.3% (inactive) | 102 | -0.422 (inactive) | -3.6e-05 (inactive) | 0.00514 (inactive) | 12.2% (inactive) | 10.8% (inactive) |
| Cc1ccccc1-c1nc(CS(=O)(=O)CC(=O)NCc2ccc3c(c2)OCO3)c(C)o1 | 676 | -0.6% (inactive) | -60.8% (inactive) | 115 | -6.5% (inactive) | 110 | -0.497 (inactive) | -2.5e-05 (inactive) | 0.0071 (inactive) | 24.2% (inactive) | 17% (inactive) |
| COc1cccc(C(=O)Nc2ccc(C)cc2)c1 | 410 | -0.2% (inactive) | 4.8% (inactive) | 95.1 |  | 154 | -0.367 (inactive) | 4.6e-05 (inactive) | 0.00626 (inactive) | -48.7% (inactive) | -91.5% (inactive) |
| C[C@@H]1C[C@H](O)c2cc(Cl)ccc2N1 | 404 | -7.2% (inactive) | 17.5% (inactive) | 97.5 | -39.2% (inactive) | 114 | -0.594 (inactive) | -1.8e-05 (inactive) | 0.0061 (inactive) | 11% (inactive) | 27.1% (inactive) |
